# Screens (PubChem)
# Hits are enriched below; roughly 3.7% of the tested compounds scored in any of these assays.
# Autofluor counter: counter-screen for toxin protease inhibitors: compound fluorescence. compound autofluorescence counterscreen, microsphere flow cytometry; active compounds read high. fluorescence intensity (test concentration not listed). actives 3.1% (n = 360,000). AID 624483; in the data active means fluorescence intensity above about 16000; inconclusive means no clear call, values can overlap the other calls
# MazEF act: MazEF (E. coli) toxin RNase activation | P0AE70 | activation, % at 20 µM | AID 504720 | actives 0.32% (n = 350,000) | FAM/BHQ RNA-DNA oligo cleavage fluorescence, 5 h; in the data active means activation above about 50%
# Target sequence (P0AE70 whole entry, looked up): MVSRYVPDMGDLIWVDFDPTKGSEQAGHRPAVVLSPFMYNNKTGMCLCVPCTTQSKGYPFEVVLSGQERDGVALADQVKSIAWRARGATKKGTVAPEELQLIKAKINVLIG
# BoNT A protease: BoNT A light chain protease inhibition | multiplex microsphere protease substrate cleavage, flow cytometry | inhibition, % at 10 µM | actives 0.17% (n = 360,000); further: plate controls were buffer without enzyme for full effect and enzyme alone for no effect
# Anthrax LF prot: inhibitors of Bacillus anthracis lethal factor protease; multiplex microsphere protease cleavage assay, LF; inhibition, % at 10 µM; actives 0.12% (n = 360,000); AID 588501; further: plate controls were buffer without enzyme for full effect and enzyme alone for no effect
# BoNT-F LC inh: blocks Botulinum neurotoxin F light chain protease. Multiplex microsphere protease cleavage assay, flow cytometry. inhibition, % at 10 µM. actives 0.22% (n = 360,000); in the data active means inhibition above about 35%, passing the limit was not always enough; inconclusive means no clear call, values can overlap the other calls; further: plate controls were buffer without enzyme for full effect and enzyme alone for no effect
# * hit, by the source's call; ? = inconclusive; / = no result shown. Unless noted, no stated cut-off is given here; in the data, active means inhibition above about 30%; inconclusive means no clear call, values can overlap the other calls; inactive means below that.
SMILES,Autofluor counter,MazEF act,BoNT A protease,Anthrax LF prot,BoNT-F LC inh
Cc1ccc(C(=O)O/N=C2\CCSc3ccc(C)cc32)cc1,19396*,-1.4,?,-5.2,0.5
Cc1ccc(NC(=S)N2CCC(NC(=O)c3ccc(F)cc3)CC2)cc1C,5809,2.2,-0.1,-0.9,2.3
O=C(/C=C/[C@H]1O[C@@H](n2ccc(=O)[nH]c2=O)[C@H](O)[C@@H]1O)NCCN1CCCC1,5603,/,-0.7,7.0,-1.2
C(=C\c1ccccc1)/C=N/N1CCN(c2ccccn2)CC1,2533,1.2,0.4,-1.7,1.2
Oc1ccc(C(=S)N2CCCC2)cc1,4095,6.2,-5.1,0.0,?
COc1c(F)c(F)c(C(=O)Nc2ccc(N3CCN(Cc4ccccc4)CC3)cc2)c(F)c1F,24627*,-2.9,-3.6,-10.1,-11.1
Cc1ccc(F)c(S(=O)(=O)NC(=O)C2(C)CCN2C(=O)Cc2ccccc2Cl)c1 (centres undefined),3729,/,-0.2,4.0,-1.5
Cc1cc(C(O)c2ncc(-c3ccc(Cl)cc3)[nH]2)ccc1F (centres undefined),3544,/,-0.3,-1.4,-0.6
Cc1ccc(S(=O)(=O)N2CCN(CC(=O)NC3CCCc4ccccc43)CC2)c(C)c1 (centres undefined),4671,-1.3,0.0,-7.4,-4.7
Cc1nc2cc(-c3cccc(F)c3)nn2c(C)c1CCC(=O)N1CCC2(CC1)OCCO2,?,4.3,?,?,-6.9
CCc1ccc(N/C(SCc2ccccc2C)=C(/C#N)C(=O)NCc2ccco2)cc1,17346*,4.8,-1.7,-5.3,-3.5
c1ccc(OCc2nc3ccccc3[nH]2)cc1,22117*,1.8,0.4,-4.6,-1.8
COc1ccc(Br)cc1CN(C)C(=O)c1cc(Cl)c2c(c1)OCCO2,3709,0.6,-0.4,-13.5,9.6
Cc1ccc(CS(=O)(=O)Cc2ccc(C(=O)NC3CCCCCC3)o2)cc1,5365,0.1,0.0,-3.3,1.6
COC(=O)CCC(=O)N1CCCC(CO)(Cc2ccccc2F)C1 (centres undefined),3155,-26.6,-3.5,12.0,?
COc1ccc(S(=O)(=O)N2Cc3ccccc3CC2C(=O)Nc2nccs2)cc1 (centres undefined),23488*,-6.4,-1.2,-3.3,-4.8
CCCCn1c(O)c(C(CC)=Nc2ccc(OCC)cc2)c(=O)[nH]c1=O,16712*,54.9*,-0.9,1.3,-4.2
CC(C)CCOC(=O)C1C(c2ccccc2)C(C(=O)O)C1c1ccccc1 (centres undefined),25168*,-3.4,-2.6,0.2,-3.0
CCOC(=O)N1CCN(S(=O)(=O)c2ccc(OCC(=O)OC)c(C)c2)CC1,25177*,-0.8,-6.7,-1.3,-11.0
O=C(NCc1ccccc1)c1ccccc1OCC(=O)N1CCCCC1,22260*,4.1,-0.9,-2.1,-2.2
O=C1CC(=O)N(CCc2ccccc2)C(=O)N1CCc1ccccc1,22637*,4.9,1.5,-2.3,-3.3
CSc1ccc(-c2nc(CSCC(=O)NC3CC3)c(C)o2)cc1,4827,-27.3,-1.4,-2.8,-2.6
COc1ccc(/C=C/C(=O)NCc2cnn(C)c2C)cc1COc1ccc(Br)cc1,23817*,-13.0,-2.4,-2.1,-4.3
O=C(c1cc2c(c(-c3cccc(-c4ccncc4)c3)n1)[C@H](CCO)N(C(=O)c1ccc3c(c1)OCO3)C2)N1CCOCC1,5477,/,0.4,-1.5,-0.3
O=C(NC1CCCCC1)c1ccc(S(=O)(=O)NCc2ccco2)cc1,21532*,-1.4,1.8,-5.9,7.4
SMILES,Autofluor counter,MazEF act,BoNT A protease,Anthrax LF prot,BoNT-F LC inh
CC1=Nc2ccccc2/C1=C\c1nc(-c2ccc(C(F)(F)F)cc2)oc1O,17953*,56.6*,9.5,6.2,-47.4
O=C1N/C(=C/c2ccc(N3CCOCC3)cc2)C(=O)N1Cc1ccc(F)cc1,18011*,0.3,-3.4,-5.1,-6.7
O=C(CC(C(=O)O)N1CCOCC1)Nc1ccc(Cl)cc1 (centres undefined),19713*,-0.9,1.0,0.4,2.1
COCc1n[nH]c(=S)n1-c1cccc2ccccc12,23066*,2.0,1.8,2.8,4.7
CCCC(=O)N1CCC1(C)C(=O)NS(=O)(=O)c1ccccc1Cl (centres undefined),3388,/,0.5,-2.7,0.6
CCCc1cc(Nc2cccc(OC)c2)n2ncnc2n1,23259*,6.2,1.7,1.5,1.4
CCN(CC)C(=O)c1ncn2c1C(=O)N(C)CC2,5992,/,0.1,-8.8,-1.5
CC(=O)c1ncnn1CC(=O)c1ccc(Cl)cc1Cl,22669*,-6.0,-1.8,1.8,-1.1
CN(C)C(=O)Oc1ccc2ccccc2c1Cl,23669*,4.1,-1.3,-2.7,-2.9
O=C(Nc1cccc(C(F)(F)F)c1)c1ccc(Cn2cc(Br)cn2)o1,17799*,3.0,4.7,-11.3,5.3
O=C(Cc1ccccc1)NCCn1ccc2ccccc21,6292,-7.2,8.7,8.0,5.6
CON/C=C(\C=Nc1ccc(C(F)(F)F)cc1)c1ncc(C(F)(F)F)cc1Cl,5846,5.2,0.0,-1.1,-2.8
CCC(=O)N1CCC(C)(C(=O)Nc2ccc3c(c2)OCO3)C1 (centres undefined),3400,/,-0.3,-1.0,-3.1
CCn1c(-c2ccsc2)nc2c1c(=O)[nH]c(=O)n2Cc1ccccc1,8794,2.9,-0.7,-12.1,-7.2
CS(=O)(=O)N(Cc1ccccc1)c1ccc(C(=O)NCc2cccnc2)cc1,4213,2.3,-0.5,-0.7,0.0
COc1ccc(N2CCN(c3nc(NCCc4ccc(OC)c(OC)c4)nc(OC)n3)CC2)cc1,22889*,-5.7,?,-4.9,-0.3
COc1cc(C(=O)NCCC2=CCCCC2)cc(OC)c1OC,22928*,4.3,1.3,-0.3,4.1
C[C@@H]1COc2cccc(N3CCN(Cc4ccccc4F)CC3)c2S(=O)(=O)N1,4148,/,-0.9,-8.2,-5.7
CC1CCCCC1N1CN=C(Nc2nc3ccccc3s2)NC1 (centres undefined),23381*,-6.9,-2.0,-0.7,-2.9
CCOC(=O)c1sc2ncnc(NCC(c3cccs3)N(C)C)c2c1C (centres undefined),24092*,14.2,1.2,1.8,1.3
COc1ccc(CN2CC(C(=O)NCCc3ccc(C)cc3)CC2=O)cc1 (centres undefined),20337*,3.8,0.8,-1.2,1.6
Cc1cc2ncn(/N=C/c3ccc(-c4ccccc4)o3)c2cc1C,21563*,12.9,1.7,-0.3,3.0
OC[C@@H]1CN(Cc2ccc(Cl)cc2)C[C@H](n2cnc3c(NC4CC4)ncnc32)O1,3987,/,0.0,-1.3,-3.0
COc1nnc(-c2ccc(N3CCCCC3)c(NC(=O)COc3ccccc3)c2)c2ccccc12,5783,-9.4,0.5,-7.2,-5.6
CCOC(=O)Nc1ccc2c(c1)Nc1ccccc1S2,20181*,-5.2,?,-2.5,-3.8
Cc1ccc2nc(NC(=O)CCNS(=O)(=O)c3ccc(Br)s3)sc2c1,23058*,-12.8,0.8,-6.4,0.6
